# Columns and labels:
# Conditions in all cases: concentration: 1 μM, replicates: in singlicate; n = 1
# MTOR = test system: MTOR
# MUSK = test system: MUSK
# MYLK2 = test system: MYLK2
# MYLK4 = test system: MYLK4
# MYLK = test system: MYLK
# MYO3A = test system: MYO3A
# MYO3B = test system: MYO3B
# NDR1 = test system: T1, NDR1
# T1 construct: gene STK38
# NDR2 = test system: NDR2
# NEK10 = test system: NEK10
# 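Further: KINOMEscan kinase panel screen.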
SMILES,%Inh (MTOR) [%],%Inh (MUSK) [%],%Inh (MYLK2) [%],%Inh (MYLK4) [%],%Inh (MYLK) [%],%Inh (MYO3A) [%],%Inh (MYO3B) [%],%Inh (NDR1) [%],%Inh (NDR2) [%],%Inh (NEK10) [%]
CCc1ccc(-c2ccc3c(c2)-c2c(cnn2C)S(=O)(=O)N3C)cc1,0,14,0,1,0,16,25,0,0,9
O=C(Nc1n[nH]c2nc(-c3ccc(O)cc3)ccc12)C1CC1 [SB-710363],0,0,79,31,35,62,9,0,4,0
Cc1cccc(Nc2nc(N[C@H]3CCNC3)ncc2C(N)=O)c1.Cl [GSK2197149],0,0,0,81,16,2,0,0,0,56
CN1CCN(CCCNc2nccc(-c3c(-c4ccc(F)cc4)nn4cc(C(F)(F)F)ccc34)n2)CC1 [GW621581],0,0,8,0,0,0,0,10,0,10
Cc1occc1-c1ncc(OC[C@@H](N)Cc2c[nH]c3ccccc23)cc1-c1ccc2[nH]nc(C)c2c1.O=C(O)C(F)(F)F [GSK682037],7,7,21,0,29,75,38,30,0,4
COc1cc(Nc2nccc(N3CCC(NC(=O)Nc4cccc(C(C)=O)c4)C3)n2)cc(OC)c1OC (centres unmarked) [GSK1379753],0,18,7,1,17,6,0,8,0,20
CC(C)c1nc(-c2cccc(NS(=O)(=O)c3c(F)cccc3F)c2F)c(-c2ccnc(Nc3ccc(N4CCOCC4)nc3)n2)s1 [GSK2008607],10,10,0,0,18,78,65,62,65,0
CCS(=O)(=O)c1ccc(OC)c(Nc2nccc(-c3c(-c4cccc(NC(=O)c5c(F)cccc5F)c4)nn4ncccc34)n2)c1 [GSK326180],15,11,9,2,17,30,6,0,0,21
c1ccc(-c2cnc3nccnn23)cc1 [AH20685],2,2,0,0,0,0,0,0,0,0
COc1cc(Nc2nccc(N3CCC(NC(=O)c4cc5ccccc5s4)C3)n2)cc(OC)c1OC (centres unmarked) [GSK1379760],34,1,13,3,0,17,0,12,0,18
COC(=O)Nc1nc2ccc(Oc3ccc(NC(=O)Nc4cc(C(F)(F)F)ccc4F)cc3)cc2n1C.Cl [GW692089],28,98.5,36,0,0,17,0,24,45,1
COc1cccc(NC(=O)NC2CCN(c3ccnc(Nc4cc(OC)c(OC)c(OC)c4)n3)C2)c1 (centres unmarked) [GSK1379763],7,5,0,0,17,12,0,0,0,15
Cl.NC(=O)c1cccc(Nc2nccc(Nc3ccc(Oc4c(Cl)cccc4Cl)c(Cl)c3)n2)c1 [GW659009],0,5,0,0,0,0,0,17,0,0
CC(=O)Nc1nc2cnc(Nc3cc(NC(=O)c4cccc(C5(C#N)CC5)c4Cl)ccc3C)nc2s1,4,12,0,0,0,0,0,0,0,1
CC(=O)N1CCN(c2ccc(Nc3nccc(-c4sc(C(C)C)nc4-c4cccc(NS(=O)(=O)c5cccc(Cl)c5)c4)n3)cn2)CC1 [GSK1660437],3,14,0,0,7,12,49,14,0,0
FC(F)(F)c1ccc(/C=C/c2cncnc2Nc2ccc3[nH]c(Cc4ccccc4)nc3c2)cc1 [GW709199],28,15,2,25,15,0,30,21,0,0

SMILES,%Inh (MTOR) [%],%Inh (MUSK) [%],%Inh (MYLK2) [%],%Inh (MYLK4) [%],%Inh (MYLK) [%],%Inh (MYO3A) [%],%Inh (MYO3B) [%],%Inh (NDR1) [%],%Inh (NDR2) [%],%Inh (NEK10) [%]
Cn1cc(-c2[nH]c3cc(NC(=O)[C@H](N)C4CCCCC4)cc4c3c2C=NNC4=O)cn1,17,12,47,98.7,24,5,0,93.1,75,54
Fc1ccc(-c2ncn(C3CCNCC3)c2-c2ccnc(Oc3ccc(-c4ccccc4)cc3)n2)cc1 [SB-245391],0,40,0,21,16,24,17,31,13,0
Cc1cccc(NC(=O)Nc2ccc(Oc3ncnc4ccn(C)c34)cc2)c1,26,17,0,0,0,0,5,30,0,0
CCn1c(-c2nonc2N)nc2c(C#CC(C)(C)O)ncc(OCCCCN)c21.O=C(O)C(F)(F)F.O=C(O)C(F)(F)F [GSK507274],19,15,48,0,0,12,5,7,0,15
NCCCC(NC(=O)c1cc(Br)c(-c2ccnc3[nH]ccc23)s1)c1ccccc1.O=C(O)C(F)(F)F.O=C(O)C(F)(F)F (centres unmarked) [GSK1287544],3,8,30,99.6,23,0,0,95.7,86,20
COc1ccc(Nc2nccc(NCCNC(=O)c3cc4ccccc4s3)n2)cc1 [GSK1379896],0,8,0,6,18,5,0,9,0,0
Cl.Cl.NCC(NCc1ccc(-c2ccnc3[nH]ccc23)s1)c1ccccc1 (centres unmarked) [GSK1321565],43,13,5,99.8,59,34,0,53,31,27
Cn1cc(-c2ccc3c(c2)CCN3C(=O)Cc2cccc(Cl)c2)c2c(N)ncnc21 [GSK2606590],0,29,71,0,8,43,21,0,0,18
Cn1cc(-c2ccc3c(c2)CCN3C(=O)Cc2cccc(F)c2)c2c(N)ncnc21 [GSK2603358],16,5,83,0,18,51,5,0,7,22
COc1cccc(C2=C(Nc3ccc(Cl)c(C(=O)O)c3)C(=O)NC2=O)c1 [SB-390769],18,17,21,60,100,20,0,100,0,73
c1ccc(Oc2ccc(Nc3ccnc4cc(-c5ccc(CNCCN6CCOCC6)o5)ccc34)cc2)nc1 [GW567145],23,1,0,0,0,24,0,16,40,0
O=C(Nc1cccc(-c2nn3ccccc3c2-c2ccnc(Nc3cccc(F)c3)n2)c1)c1c(F)ccc(F)c1Cl [GSK357952],0,11,10,0,5,0,0,41,0,44
C[C@@H]1CC[C@@H](C(=O)Nc2ccccc2)CN1c1cc(-c2ccc3c(N)n[nH]c3c2)nc(N)n1 [GSK2286062],0,0,0,5,15,33,0,13,0,7
COc1cc2c(cc1OCCN1CCNCC1)ncc1c3ccc(C#N)cc3[nH]c21,19,0,68,70,47,0,0,3,0,20
CCCCc1nn2ncccc2c1-c1ccnc(Nc2ccc(N3CCN(C)CC3)cc2)n1 [GW684941],16,98.2,41,26,4,0,0,18,0,65
O=c1[nH]cc(-c2ccc(N3CCOCC3)cc2)c2sc(-c3cn[nH]c3)cc12 [GSK2276055],8,0,3,48,18,53,0,30,29,0
